# Compounds without any hit were thinned out: in the full panel of roughly 79,000, 15% have a hit. A number with no mark means an inactive call. Activity calls are given as the source filed them. Rule as the data show it: active = growth inhibition above about 70%; inactive = the rest.
# Columns and labels:
# [1] = NCI Yeast Anticancer Drug Screen. Data for the rad50 strain (AID 155);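 also: 0% = growth of vehicle-only cultures of the same strain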; settings: S. cerevisiae rad50 strain growth inhibition, stronger effect = higher value
# Outline: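 Readout: growth inhibition relative to vehicle-treated cultures. Compound exposure was carried out in a genetically defined yeast strain deficient in DNA damage repair.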
# [2] = NCI Yeast Anticancer Drug Screen. Data for the mec2-1 strain (AID 157); settings: S. cerevisiae mec2-1 strain, stronger effect = higher value
# Outline: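 Using mec2-1 yeast: add compound, measure growth, express inhibition versus vehicle-treated cultures.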
# [3] = NCI Yeast Anticancer Drug Screen. Data for the sgs1 mgt1 strain (AID 161);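 also: 0% = growth of cultures given vehicle only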; settings: S. cerevisiae sgs1 mgt1 strain, stronger effect = higher value
# Outline: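 Yeast cells carrying a defined DNA-repair defect were exposed to test compounds. Growth inhibition was measured relative to vehicle-treated controls.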
# [4] = NCI Yeast Anticancer Drug Screen. Data for the cln2 rad14 strain (AID 165);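 also: 0% = growth equal to vehicle treated cultures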; settings: S. cerevisiae cln2 rad14 strain, stronger effect = higher value
# Outline: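 Yeast strain cln2 rad14, bearing defects in cell cycle control and DNA repair, serves as the test system; values reflect growth inhibition compared with vehicle.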
# [5] = NCI Yeast Anticancer Drug Screen. Data for the bub3 strain (AID 167); settings: S. cerevisiae bub3 mutant strain, stronger effect = higher value
# Outline: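 Readout: yeast growth inhibition, expressed relative to vehicle-only wells. The test organism is a mutant strain from a panel with lesions in DNA repair or checkpoint genes.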
# [6] = NCI Yeast Anticancer Drug Screen. Data for the mlh1 rad18 strain (AID 175); settings: S. cerevisiae mlh1 rad18 strain growth inhibition, stronger effect = higher value
# Outline: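 Steps: expose repair-defective yeast to compound; measure growth; express inhibition against vehicle-treated controls.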
# [7] = at 5.0 µM (retest, dose inferred, filed as 0.5)
# [8] = at 50.0 µM (retest, dose inferred, filed as 5.0)
SMILES,"growth inhibition [1, 7]","growth inhibition [1, 8]",growth inhibition ([1]; at 50.0 µM),"growth inhibition [2, 7]","growth inhibition [2, 8]",growth inhibition ([2]; at 50.0 µM),"growth inhibition [3, 7]","growth inhibition [3, 8]",growth inhibition ([3]; at 50.0 µM),"growth inhibition [4, 7]","growth inhibition [4, 8]",growth inhibition ([4]; at 50.0 µM),"growth inhibition [5, 7]","growth inhibition [5, 8]",growth inhibition ([5]; at 50.0 µM),"growth inhibition [6, 7]","growth inhibition [6, 8]",growth inhibition ([6]; at 50.0 µM)
O=C(O/N=C1/CCCC/C1=C\c1ccccc1)c1ccccc1,24%,86% (active),76.2% (active),17%,95% (active),88.3% (active),51%,94% (active),85.8% (active),47%,97% (active),87% (active),53%,94% (active),81.1% (active),19%,82% (active),81.7% (active)
COc1cc2c(cc1OC)C(Cl)C(c1ccc(F)cc1)=C2Cl (stereo not given),-23%,0%,17.8%,5%,3%,10.4%,-4%,-3%,-5.35%,-3%,6%,10.4%,-2%,4%,45.2%,0%,-1%,-3.4%
CC(=O)Nc1nnc(C)s1,0%,-3%,4.25%,0%,-3%,-11.8%,-2%,-5%,-4.4%,-3%,6%,13%,1%,1%,-19.3%,1%,-3%,-18.8%
CCN(CC)c1ccc(SC#N)cc1,1%,93% (active),91.2% (active),-39%,94% (active),95.1% (active),0%,95% (active),58%,-3%,88% (active),90.2% (active),10%,96% (active),97.5% (active),-3%,95% (active),93.6% (active)
COC(=O)[C@@]12OC[C@]34[C@H]([C@@H](O)[C@@H]1O)[C@@]1(C)[C@H](O)C(=O)C=C(C)[C@@H]1C[C@H]3OC(=O)C(OC(C)=O)[C@@H]24 (stereo not given in full),36%,98% (active),91% (active),35%,98% (active),89.3% (active),30%,98% (active),87.8% (active),43%,99% (active),90.5% (active),19%,98% (active),90.5% (active),34%,99% (active),90.8% (active)
O=C1c2c(O)ccc(O)c2C(=O)c2c(O)ccc(O)c21,-23%,22%,21.4%,1%,-12%,18.2%,-12%,10%,12.3%,-10%,-2%,41%,-14%,8%,16.5%,8%,-2%,4.25%
CCOc1c(Br)cc(Br)cc1/C=N/NS(=O)(=O)c1ccc(C)cc1,41%,90% (active),75.7% (active),26%,88% (active),74.5% (active),38%,90% (active),82.2% (active),30%,87% (active),82.6% (active),45%,85% (active),72.2% (active),48%,91% (active),75% (active)
Oc1ccccc1/C=N/NC(=S)NC12CC3CC(CC(C3)C1)C2,7%,19%,81.3% (active),14%,11%,29.6%,27%,19%,64.4%,-38%,20%,31.1%,21%,21%,42.8%,10%,41%,85.9% (active)
COc1cc(/C=C2/SC(=S)NC2=O)cc(OC)c1O,-18%,29%,46.4%,3%,49%,30.9%,1%,42%,71.4% (active),-25%,20%,-1.6%,-24%,22%,42.6%,-1%,19%,41.2%
CSc1nc(=S)c2[nH]c(C)nc2[nH]1,0%,4%,93.3% (active),-2%,-3%,99.6% (active),0%,1%,99.2% (active),-3%,6%,98.5% (active),-1%,-6%,99.6% (active),1%,3%,97.5% (active)
